In all, about 37,000 compounds went through this assay and about 290 (0.78%) were called active. Another 10% or so got no clear call; they are omitted. The sample holds actives, similar compounds and a random draw of the others, so the mix is not that of the screen.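 How the source made its calls: active means mean inhibition of at least 10% in the main channel, exceeding the control channel by a set limit; inconclusive means inhibition of 10% or more but channel gap under a set limit; inactive means mean inhibition below 10%.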
Assay: DUX4 transcriptional activity inhibition in cells – 293T cells, Gaussia and Italica luciferase, primary screen (AID 1224904);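 on activity change, negative = inhibition: 0% = median of neutral control wells and -100% = median of positive control wells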
Conditions: 293T-iDUX4 ZSCAN4-Gaussia luciferase reporter, 24 h, stronger effect = lower value, concentration not given here; for Gaussia minus Italica difference: measured here: selective DUX4 reporter inhibition
[1] = measured here: Italica tet-on control reporter

Structure (SMILES)	activity change, negative = inhibition	activity change, negative = inhibition [1]	Gaussia minus Italica difference
O=C([C@H]1[C@H](CO)[C@H]2Cn3c(cccc3=O)[C@@H]1N2Cc1cocn1)N1CCCCC1	0.941% (inactive)	1.28%	-0.343%
COc1ccc(S(=O)(=O)N2CC[C@@H]3[C@@H](CO)Nc4ccc(C#Cc5cccnc5)cc4[C@@H]32)cc1	2.41% (inactive)	-7.96%	10.4%
CC(C)[C@@H]1COCc2cnnn2CCC[C@H](C)C(=O)N1	-1.36% (inactive)	-1.01%	-0.347%
C[C@H]1CN([C@@H](C)CO)S(=O)(=O)c2ccc(-c3ccncc3)cc2O[C@H]1CN(C)S(C)(=O)=O	-0.678% (inactive)	4.8%	-5.48%
COc1ccc(S(=O)(=O)Nc2ccc3c(c2)C(=O)N([C@@H](C)CO)C[C@@H](C)[C@H](CN(C)C(=O)CCC(F)(F)F)OCCCC[C@H](C)O3)cc1	-0.224% (inactive)	1.87%	-2.09%
CO[C@H]1CN(C)C(=O)c2ccc(NC(=O)c3cccc(F)c3)cc2OC[C@@H](C)N(C(C)=O)C[C@@H]1C	1.79% (inactive)	2.12%	-0.333%
O=C(Cc1ccccc1)N1C[C@H]2[C@@H](c3ccccc31)[C@H](CO)N2C(=O)c1ccc(F)cc1	0.616% (inactive)	2.82%	-2.21%
CO[C@@H]1CN(C)C(=O)c2cc(NS(=O)(=O)c3cn(C)cn3)ccc2OC[C@@H](C)N(CCC(F)(F)F)C[C@H]1C	2.8% (inactive)	2.78%	0.0206%
Cc1noc(C)c1NC(=O)N[C@@H]1C=C[C@H](CC(=O)N2CCCCC2)O[C@H]1CO	5.84% (inactive)	1.64%	4.2%
O=C(C[C@H]1CC[C@@H]2[C@H](COC[C@@H](O)CN2C(=O)Nc2ccc(Cl)cc2)O1)NC1Cc2ccccc2C1	-9.05% (inactive)	-0.9%	-8.14%
O=C(c1ccncc1)N1CC2(C1)[C@@H](c1ccccc1)[C@H](CO)N2C(=O)c1ccncc1	9.03% (inactive)	0.77%	8.26%
C[C@@H]1CN([C@H](C)CO)S(=O)(=O)c2ccc(C#CC3CCCC3)cc2O[C@@H]1CN(C)Cc1ccccc1C(=O)O	-1.04% (inactive)	-2.07%	1.03%
Cn1cnc(CCNC(=O)C[C@H]2CC[C@H]3[C@@H](COC[C@H](O)CN3C(=O)C3CCCC3)O2)c1	4.42% (inactive)	-1.98%	6.41%
CCCC#Cc1ccc([C@H]2[C@@H](CO)N3CCCCN(C(=O)c4ccc5c(c4)OCO5)C[C@@H]23)cc1	-4.6% (inactive)	3.84%	-8.43%
O=C(c1ccccc1F)N1C[C@@H]2[C@H](c3ccccc31)[C@H](CO)N2C(=O)C1CCCC1	1.9% (inactive)	3.72%	-1.83%
Cc1ccc(S(=O)(=O)N(C)C[C@H]2OCc3ccccc3-c3ccccc3C(=O)N([C@@H](C)CO)C[C@@H]2C)cc1	10.1% (inactive)	2.48%	7.63%
CNC(=O)C[C@@H]1CC[C@H]2[C@H](COc3ccc(NC(=O)C4CC4)cc3C(=O)N2C)O1	2.13% (inactive)	-0.014%	2.15%
CCC(=O)N(C)C[C@H]1[C@H](c2ccc(-c3ccccc3F)cc2)[C@@H](CO)N1C(C)=O	3.08% (inactive)	7.42%	-4.34%
CC(C)CN(C[C@@H]1N[C@@H](CO)[C@H]1c1ccccc1)C(=O)CN(C)C	0.487% (inactive)	0.95%	-0.462%
C[C@@H]1CN([C@@H](C)CO)C(=O)c2c(c3ccccc3n2C)-c2ccccc2CO[C@H]1CN(C)S(=O)(=O)c1cccs1	-5.46% (inactive)	-1.09%	-4.37%

Structure (SMILES)	activity change, negative = inhibition	activity change, negative = inhibition [1]	Gaussia minus Italica difference
C[C@@H](O)C#Cc1ccc([C@@H]2[C@H](CO)N3CCCCN(S(=O)(=O)c4ccccc4)C[C@@H]23)cc1	10.1% (inactive)	-3.26%	13.3%
COc1ccc(CNC(=O)C[C@H]2C[C@@H]3c4cc(NC(=O)NC5CCCC5)ccc4O[C@@H]3[C@H](CO)O2)cc1	8.81% (inactive)	6.85%	1.96%
CCCNC(=O)C[C@@H]1CC[C@H]2[C@H](COc3ccc(NS(=O)(=O)c4ccccc4C)cc3C(=O)N2C)O1	1.9% (inactive)	7.5%	-5.61%
CC=Cc1ccc2n(c1=O)C[C@@H]1[C@@H](CO)[C@H](C(=O)NCCCN3CCOCC3)[C@H]2N1Cc1cocn1 (mixture of isomers)	-1.75% (inactive)	4.32%	-6.07%
COc1ccccc1C#Cc1cnc2c(c1)C(=O)N([C@@H](C)CO)C[C@@H](C)[C@H](CN(C)C(=O)CN(C)C)O2	-1.64% (inactive)	-4.12%	2.47%
COCC(=O)N1CC2(C1)[C@H](c1ccc(-c3cccc(F)c3)cc1)[C@@H](CO)N2C(=O)COC	6.28% (inactive)	3.24%	3.04%
CCCNC(=O)[C@@H]1[C@@H](CO)[C@@H]2Cn3c(cccc3=O)[C@H]1N2C(=O)Nc1cc(F)ccc1F	6.78% (inactive)	10.8%	-3.98%
CC(C)NC(=O)N1C[C@@H]2[C@H](c3ccccc31)[C@H](CO)N2C(=O)C1CCCC1	-2.38% (inactive)	-1.49%	-0.893%
C[C@@H](O)C#Cc1ccc([C@@H]2[C@H]3CN(C(=O)c4ccc5c(c4)OCO5)CCCCN3[C@H]2CO)cc1	1.93% (inactive)	10.3%	-8.36%
CN1CCN(C(=O)C[C@@H]2CC[C@@H]3[C@H](COC[C@@H](O)CN3Cc3cccc(F)c3)O2)CC1	4.3% (inactive)	-1.22%	5.51%
C/C=C/c1ccc([C@H]2[C@@H](CO)N(C(=O)CN(C)C)C23CN(C(=O)C2CCCC2)C3)cc1	-0.233% (inactive)	-6.7%	6.47%
CCC(=O)N1[C@H](CO)[C@@H]2c3ccccc3N(S(=O)(=O)c3ccccc3C)C[C@@H]21	-0.934% (inactive)	-0.843%	-0.0907%
CO[C@H]1CN(C)C(=O)c2ccc(NC(=O)Nc3ccccc3)cc2OC[C@@H](C)N(C(=O)CC2CC2)C[C@@H]1C	-6.56% (inactive)	5.38%	-11.9%
O=C(Nc1ccccc1)N1C[C@H]2[C@@H](c3ccccc31)[C@H](CO)N2Cc1ccc(F)cc1	-5.39% (inactive)	-0.0374%	-5.35%
O=C(C[C@@H]1CC[C@H]2[C@@H](COC[C@H](O)CN2C(=O)Nc2ccccc2)O1)NCCc1ccncc1	-0.33% (inactive)	7.03%	-7.36%
C[C@@H]1CN([C@H](C)CO)C(=O)c2c(c3ccccc3n2C)-c2ccccc2CO[C@@H]1CN(C)Cc1ccccc1C(F)(F)F	-42% (active)	-5.06%	-36.9%
CN1C(=O)c2cc(NC(=O)c3ccc(F)cc3)ccc2OC[C@H]2O[C@H](CC(=O)N3CCOCC3)CC[C@@H]21	1.69% (inactive)	-7.81%	9.5%
O=C(Nc1ccccc1F)N1C[C@H]2[C@@H](c3ccccc31)[C@H](CO)N2C(=O)c1ccccn1	-3.65% (inactive)	-2.86%	-0.784%
C[C@@H]1CN([C@@H](C)CO)C(=O)c2c(c3ccccc3n2C)-c2ccccc2CO[C@@H]1CN(C)Cc1ccc2c(c1)OCCN2C	-2.06% (inactive)	2.22%	-4.27%

Source: PubChem BioAssay AID1224904 (Broad Institute, 2016)
